Measurements published in PubChem BioAssay (NCI).
About 83,000 compounds went through this panel and 20% of them were active in at least one assay; those are over-represented in the sample as a whole.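 Method: cells in 96-well plates; compound added at one concentration; 48 h incubation; percent growth measured; values under 10 scored active.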 Activity calls are given as the source filed them.

How the values were obtained:
Assay in all cases: NCI-60 one-dose screen, 48 h (100 = growth as untreated, 0 = no growth, -100 = all killed)
Details in all cases: 10 µM unless noted
NCI-H23 lung = tested on: NCI-H23 lung
NCI-H226 lung = tested on: NCI-H226 lung
NCI-H322M lung = tested on: NCI-H322M lung
HOP-62 NSCLC = tested on: HOP-62 NSCLC
NCI-H460 lung = tested on: NCI-H460 lung
HOP-92 NSCLC = tested on: HOP-92 NSCLC
NCI-H522 lung = tested on: NCI-H522 lung
A549/ATCC NSCLC = tested on: A549/ATCC NSCLC
786-0 renal = tested on: 786-0 renal
COLO 205 colon = tested on: COLO 205 colon

Measured: growth

COc1cc(C(=O)/C=C/c2c(-c3ccc(F)cc3)nc3ncccn23)cc(OC)c1OC
active: NCI-H522 lung -0.92%
inactive: NCI-H23 lung 39.3% | NCI-H226 lung 63.4% | NCI-H322M lung 69.9% | HOP-62 NSCLC 68.1% | NCI-H460 lung 21.6% | HOP-92 NSCLC 23.6% | A549/ATCC NSCLC 61.1% | 786-0 renal 70.7%

N#Cc1cnn2c(-c3ccc(Cl)cc3)nc(NCCc3ccccc3)nc12
inactive: NCI-H23 lung 85.2% | NCI-H226 lung 105% | NCI-H322M lung 83.5% | HOP-62 NSCLC 84.9% | NCI-H460 lung 99% | HOP-92 NSCLC 92.6% | NCI-H522 lung 74.4% | A549/ATCC NSCLC 93.3% | 786-0 renal 92.5%

C/C(Cc1ccc(Cl)cc1)=C(/c1ccc(Cl)cc1)c1ccc(OCCN(C)C)cc1
active: NCI-H460 lung -46.9% | COLO 205 colon -59.2%
inactive: NCI-H23 lung 73.2% | NCI-H226 lung 104% | NCI-H322M lung 91.2% | HOP-62 NSCLC 99.2% | HOP-92 NSCLC 72% | NCI-H522 lung 80.6% | A549/ATCC NSCLC 57.8% | 786-0 renal 61.7%

Cc1nn(-c2ccccc2)c2c1C(c1ccc([N+](=O)[O-])cc1)C(C#N)=C(N)O2 (stereo not given)
inactive: NCI-H23 lung 98.4% | NCI-H226 lung 99.3% | NCI-H322M lung 116% | HOP-62 NSCLC 94.3% | NCI-H460 lung 108% | HOP-92 NSCLC 91.7% | NCI-H522 lung 97.5% | A549/ATCC NSCLC 102% | 786-0 renal 102%

COc1cc2c(cc1OC)-c1ccc3cc4c(cc3c1N(CCN1CCCC1)C2)OCO4
inactive: NCI-H23 lung 10.9% | HOP-92 NSCLC 22.8%
active: NCI-H226 lung -3.34% | NCI-H322M lung 5.86% | HOP-62 NSCLC -18.1% | NCI-H460 lung -19.4% | NCI-H522 lung -39.7% | A549/ATCC NSCLC 5.78% | 786-0 renal -32%

COc1cc(/C=C/C(=O)c2cccc(-n3cc(-c4ccc(Cl)cc4)[nH]c3=O)c2)cc(OC)c1OC
inactive: NCI-H23 lung 52.3% | NCI-H226 lung 81.4% | NCI-H322M lung 92% | HOP-62 NSCLC 86.4% | NCI-H460 lung 54.7% | HOP-92 NSCLC 51.5% | NCI-H522 lung 16.5% | A549/ATCC NSCLC 88.6% | 786-0 renal 82.2%

COc1cc2c(cc1OC)-c1ccc3cc4c(cc3c1N(CCN(C)C)C2)OCO4
active: NCI-H23 lung -8.26% | NCI-H226 lung -84.7% | NCI-H322M lung -3.14% | HOP-62 NSCLC -21.6% | NCI-H460 lung -34.2% | HOP-92 NSCLC -5.08% | NCI-H522 lung -44.9% | A549/ATCC NSCLC -57.3% | 786-0 renal -87.7%

C[C@@H]1C(=O)N(C[C@@H](Cc2ccccc2)NC(=O)OCc2ccccc2)[C@]1(Cc1ccccc1)C(=O)OCc1ccccc1
inactive: NCI-H23 lung 37.1% | NCI-H226 lung 36.3% | NCI-H322M lung 56.4% | HOP-62 NSCLC 67.3% | NCI-H460 lung 38.3% | HOP-92 NSCLC 30.1% | NCI-H522 lung 44.3% | A549/ATCC NSCLC 22.8% | 786-0 renal 52.9%

CCc1c(C(=O)N[C@@H]2c3cc(Cl)ccc3CC[C@@H]2O)[nH]c(C)c1C(C)=O
inactive: NCI-H23 lung 100% | NCI-H226 lung 76.5% | NCI-H322M lung 91.2% | HOP-62 NSCLC 72.1% | NCI-H460 lung 33.6% | HOP-92 NSCLC 84.1% | NCI-H522 lung 65.9% | A549/ATCC NSCLC 62% | 786-0 renal 89.3%

C=C(C=O)[C@@H]1CC=C(C=O)CC1
active: NCI-H23 lung -4.9% | NCI-H322M lung -24.7% | HOP-62 NSCLC -19.7% | NCI-H460 lung -16.6% | HOP-92 NSCLC -39.9% | NCI-H522 lung 5.01% | 786-0 renal -19.3%
inactive: NCI-H226 lung 71.2% | A549/ATCC NSCLC 15.6%

COc1ccc(OC)c(C(=O)Nc2cccc(-c3cc(=O)c4ccccc4o3)c2)c1
inactive: NCI-H23 lung 92.8% | NCI-H226 lung 92.4% | NCI-H322M lung 86.9% | HOP-62 NSCLC 89.1% | NCI-H460 lung 90% | HOP-92 NSCLC 93.7% | NCI-H522 lung 68.1% | A549/ATCC NSCLC 88.8% | 786-0 renal 92.6% | COLO 205 colon 104%

Cc1cc(=O)c2cc3nc(-c4cccnc4)oc3c(Br)c2o1
inactive: NCI-H23 lung 90% | NCI-H226 lung 116% | NCI-H322M lung 109% | HOP-62 NSCLC 101% | NCI-H460 lung 104% | HOP-92 NSCLC 92% | NCI-H522 lung 62.9% | A549/ATCC NSCLC 97.2% | 786-0 renal 96.8%

NC(=O)CC1(O)C=C(Br)C(=O)C(Br)=C1
inactive: NCI-H23 lung 57.3% | NCI-H322M lung 113% | HOP-62 NSCLC 108% | NCI-H460 lung 104% | A549/ATCC NSCLC 112% | 786-0 renal 70.8%
active: NCI-H226 lung -57.6% | HOP-92 NSCLC -50.9% | NCI-H522 lung -49.7% | COLO 205 colon -66.1%

CCCCCOC(=O)c1ccc(NC(=O)CNCC(C)C)cc1
inactive: NCI-H23 lung 99.4% | NCI-H226 lung 84.7% | NCI-H322M lung 91.9% | HOP-62 NSCLC 85.1% | NCI-H460 lung 103% | HOP-92 NSCLC 53.8% | NCI-H522 lung 70.1% | A549/ATCC NSCLC 88.4% | 786-0 renal 99.9%

CS(=O)(=O)c1ccc(-c2nc3cc(Cl)ccc3n2CC(=O)NO)cc1
inactive: NCI-H23 lung 94.7% | NCI-H226 lung 88.7% | NCI-H322M lung 98.6% | HOP-62 NSCLC 97.1% | NCI-H460 lung 101% | HOP-92 NSCLC 98% | NCI-H522 lung 86.3% | A549/ATCC NSCLC 94.1% | 786-0 renal 99.5%

CCCCCCCC/C=C/CCCCCCCC1=NCC[N+]1(CCO)CCO
inactive: NCI-H23 lung 67.9% | NCI-H226 lung 71.1% | NCI-H322M lung 83.8% | HOP-62 NSCLC 74.8% | NCI-H460 lung 42.7% | HOP-92 NSCLC 46.4% | NCI-H522 lung 29% | A549/ATCC NSCLC 81.9% | 786-0 renal 72.3%

CC(C)OCCCNCC(=O)Nc1ccc(S(=O)(=O)c2ccc(NC(=O)CNCCCOC(C)C)cc2)cc1
inactive: NCI-H23 lung 101% | NCI-H226 lung 104% | NCI-H322M lung 118% | HOP-62 NSCLC 85.9% | NCI-H460 lung 94.9% | HOP-92 NSCLC 50.2% | NCI-H522 lung 93.3% | A549/ATCC NSCLC 106% | 786-0 renal 93.5%

CSc1ccc(Cl)c(C(=O)Nc2sccc2C(N)=O)c1
inactive: NCI-H23 lung 97.9% | NCI-H226 lung 79.9% | NCI-H322M lung 124% | HOP-62 NSCLC 107% | NCI-H460 lung 101% | HOP-92 NSCLC 75.6% | NCI-H522 lung 92.2% | A549/ATCC NSCLC 85.6% | 786-0 renal 94.2%

Cc1c2c(cn1Cc1ccccc1)CCc1cn[nH]c1-2
inactive: NCI-H23 lung 89.2% | NCI-H226 lung 101% | NCI-H322M lung 106% | HOP-62 NSCLC 89.1% | NCI-H460 lung 101% | HOP-92 NSCLC 70.1% | NCI-H522 lung 97.5% | A549/ATCC NSCLC 99.3% | 786-0 renal 98.1%

O=C(Nc1ccccn1)[C@H](O)[C@@H](O)C(=O)N1CCOCC1
inactive: NCI-H23 lung 106% | NCI-H226 lung 95.3% | NCI-H322M lung 115% | HOP-62 NSCLC 104% | NCI-H460 lung 105% | HOP-92 NSCLC 106% | NCI-H522 lung 102% | A549/ATCC NSCLC 99.6% | 786-0 renal 107%

O=C1C2=C(CCN(Cc3ccccc3)C2)N2CCN=C2N1Cc1ccc(C(F)(F)F)cc1
inactive: NCI-H23 lung 31% | NCI-H226 lung 25.9% | NCI-H322M lung 37.8% | HOP-62 NSCLC 31% | NCI-H460 lung 14.7% | HOP-92 NSCLC 18.8% | NCI-H522 lung 19.9% | A549/ATCC NSCLC 27.6% | 786-0 renal 48.8%

C(=C\c1nc2ccccc2[nH]1)/c1nc2ccccc2[nH]1
inactive: NCI-H23 lung 96.5% | NCI-H226 lung 92.6% | NCI-H322M lung 98.6% | HOP-62 NSCLC 110% | NCI-H460 lung 103% | HOP-92 NSCLC 95% | NCI-H522 lung 98% | A549/ATCC NSCLC 99.1% | 786-0 renal 113%

COc1ccc(Oc2nc(Nc3ccc(N4CCOCC4)nc3)ncc2NC(=O)c2cc(OC)cc(OC)c2)cc1
inactive: NCI-H23 lung 97.9% | NCI-H226 lung 65% | NCI-H322M lung 88% | HOP-62 NSCLC 82.6% | NCI-H460 lung 82.3% | HOP-92 NSCLC 82.8% | NCI-H522 lung 52.1% | A549/ATCC NSCLC 84.6% | 786-0 renal 67.4%

N=c1ccn2c(n1)OC1C(O)C(CO)OC12 (stereo not given)
active: NCI-H460 lung -9.72%
inactive: NCI-H23 lung 24.7% | NCI-H226 lung 45.1% | NCI-H322M lung 63.8% | HOP-62 NSCLC 24.5% | HOP-92 NSCLC 49.2% | NCI-H522 lung 35.9% | A549/ATCC NSCLC 16.2% | 786-0 renal 15%

CC(C)CCC[C@@H](C)[C@H]1CCC2C3=CCC4C(=O)C=CC(=O)C4C3CC[C@@]21C (stereo not given in full)
inactive: NCI-H226 lung 42% | NCI-H322M lung 42.6% | HOP-62 NSCLC 12.1%
active: NCI-H23 lung 8.4% | NCI-H460 lung 2.88% | HOP-92 NSCLC -28.9% | NCI-H522 lung -46.1% | A549/ATCC NSCLC 8.75% | 786-0 renal -5.66%

CCCCOc1ccc(NC(=O)n2nc(N=NN(C)C)c3ccc(Cl)cc32)cc1
inactive: NCI-H23 lung 94.2% | NCI-H226 lung 96.3% | NCI-H322M lung 99.4% | HOP-62 NSCLC 88.3% | NCI-H460 lung 110% | HOP-92 NSCLC 93% | NCI-H522 lung 90.1% | A549/ATCC NSCLC 111% | 786-0 renal 109%

CCCc1cc(=O)oc2c3c(c4c(c12)OC(C)(C)C=C4)O[C@@H](C)[C@H](C)C3=O
inactive: NCI-H23 lung 61.1% | NCI-H226 lung 89.8% | NCI-H322M lung 81% | HOP-62 NSCLC 102% | NCI-H460 lung 60.5% | HOP-92 NSCLC 43.7% | NCI-H522 lung 71.9% | A549/ATCC NSCLC 64.5% | 786-0 renal 72.8% | COLO 205 colon 74.8%

CCN(CCO)CC(=O)c1cc(Cl)cc(Cl)c1Cl
inactive: NCI-H23 lung 96.6% | NCI-H226 lung 88.6% | NCI-H322M lung 101% | HOP-62 NSCLC 94.8% | NCI-H460 lung 105% | HOP-92 NSCLC 89.4% | NCI-H522 lung 67.6% | A549/ATCC NSCLC 96.1% | 786-0 renal 98.1%

CC(=O)Nc1ccc2c(c1)Cc1c(F)cccc1-2
inactive: NCI-H23 lung 94.9% | NCI-H226 lung 89.4% | NCI-H322M lung 112% | HOP-62 NSCLC 116% | NCI-H460 lung 92.2% | HOP-92 NSCLC 89% | NCI-H522 lung 89% | A549/ATCC NSCLC 92% | 786-0 renal 115%
